Results filed as inconclusive are left out. Activity calls are given as the source filed them. Rule for the calls: active = hit-call score of the fitted dose curve at least 0.9, where 1 is the maximum; inconclusive = response in the unintended direction; inactive = score below 0.9.
Experiments:
[1] = molecular target: Estrogen receptor (Homo sapiens) (UniProt P03372); assay: NVS_NR_hER: NovaScreen (NVS) Nuclear Receptor Binding Assay for human Estrogen Receptor (ER) (AID 2283348)
Procedure, shortened: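 Cell-free radioligand binding with protein extracted from MCF7 cells; scintillation counting 18 hours after dosing. Loss of signal versus DMSO baseline read as displacement; primary single-concentration screen at 25 uM in duplicate, actives retested in concentration series.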

[2] = molecular target: Estrogen receptor (Homo sapiens) (UniProt P03372); assay: OT_ER_ERaERa_1440: Odyssey Thera (OT) 24-hour HEK293T Protein-Complementation Assay for Estrogen Receptor-alpha/-alpha Homodimer (AID 2283349);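 note: hits raise fluorescence above DMSO for agonists and antagonists alike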
Procedure, shortened: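 Readout is the rise in mean fluorescence from reporter fragment complementation when ERα LBD (aa 310-547) units dimerize in HEK293T cells. Measured 24 h after dosing and analysed as increase over DMSO control.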

[3] = molecular target: Estrogen receptor (Homo sapiens) (UniProt P03372); assay: OT_ER_ERaERa_0480: Odyssey Thera (OT) 8-hour HEK293T Protein-Complementation Assay for Estrogen Receptor-alpha/-alpha Homodimer (AID 2283351);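 note: rise in fluorescence from reassembled reporter fragments on ERα LBD homodimer in nucleus or whole cell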
Procedure, shortened: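 Binding reporter in which dimerisation of ERα LBD (aa 310-547) fusions reconstitutes a fluorescent reporter in HEK293T cells. Compounds incubated 8 h; mean fluorescence intensity increase versus DMSO scored.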

[4] = molecular target: Bile acid receptor (Homo sapiens) (UniProt Q96RI1); assay: NVS_NR_hFXR_Antagonist: NovaScreen (NVS) Nuclear Receptor Binding Assay for human Farnesoid X Receptor Antagonism (FXR) (AID 2283350)
Chain of Bile acid receptor (Homo sapiens) (Q96RI1 whole entry, looked up): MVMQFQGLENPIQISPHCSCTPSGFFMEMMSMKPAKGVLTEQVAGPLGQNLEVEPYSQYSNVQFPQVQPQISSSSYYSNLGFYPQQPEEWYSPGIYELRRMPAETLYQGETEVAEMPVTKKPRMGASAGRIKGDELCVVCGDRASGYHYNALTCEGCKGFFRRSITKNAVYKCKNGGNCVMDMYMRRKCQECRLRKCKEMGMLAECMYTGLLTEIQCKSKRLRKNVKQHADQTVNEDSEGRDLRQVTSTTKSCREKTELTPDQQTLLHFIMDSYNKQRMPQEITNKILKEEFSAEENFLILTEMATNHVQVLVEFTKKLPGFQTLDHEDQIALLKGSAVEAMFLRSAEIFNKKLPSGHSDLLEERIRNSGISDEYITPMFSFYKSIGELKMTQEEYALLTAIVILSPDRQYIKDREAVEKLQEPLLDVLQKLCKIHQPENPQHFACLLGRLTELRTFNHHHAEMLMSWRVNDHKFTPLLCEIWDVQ
Procedure, shortened: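 Cell-free TR-FRET ligand-binding read-out on human FXR (NR1H4) in antagonist mode, measured 1 h after dosing. Primary screen in duplicate at 25 uM, actives retested in concentration series; signal loss scored versus DMSO.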

[5] = molecular target: Estrogen receptor (Homo sapiens) + Estrogen receptor beta (Homo sapiens) (UniProt P03372+Q92731); assay: OT_ER_ERaERb_0480: Odyssey Thera (OT) 8-hour HEK293T Protein-Complementation Assay for Estrogen Receptor-alpha/-beta Heterodimer (AID 2283352)
Chain of Estrogen receptor (Homo sapiens) + Estrogen receptor beta (Homo sapiens) (P03372 whole entry, looked up, the tested form may be a part): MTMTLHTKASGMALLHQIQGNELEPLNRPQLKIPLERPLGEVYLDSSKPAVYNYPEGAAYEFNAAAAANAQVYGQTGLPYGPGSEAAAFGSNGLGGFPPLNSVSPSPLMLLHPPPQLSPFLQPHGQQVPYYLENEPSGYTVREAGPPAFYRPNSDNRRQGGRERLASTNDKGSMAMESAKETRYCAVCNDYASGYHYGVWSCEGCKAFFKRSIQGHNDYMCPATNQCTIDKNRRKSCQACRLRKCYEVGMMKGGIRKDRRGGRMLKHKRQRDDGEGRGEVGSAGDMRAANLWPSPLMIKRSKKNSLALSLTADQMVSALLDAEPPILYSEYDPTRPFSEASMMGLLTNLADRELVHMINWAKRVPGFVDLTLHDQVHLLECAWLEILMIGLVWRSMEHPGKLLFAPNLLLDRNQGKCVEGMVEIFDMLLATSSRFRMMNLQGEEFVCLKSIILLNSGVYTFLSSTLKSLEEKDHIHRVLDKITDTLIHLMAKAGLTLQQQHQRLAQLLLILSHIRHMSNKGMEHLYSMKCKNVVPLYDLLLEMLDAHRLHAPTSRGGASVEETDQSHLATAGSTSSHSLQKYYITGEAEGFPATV
Chain of Estrogen receptor (Homo sapiens) + Estrogen receptor beta (Homo sapiens) (Q92731 whole entry, looked up, the tested form may be a part): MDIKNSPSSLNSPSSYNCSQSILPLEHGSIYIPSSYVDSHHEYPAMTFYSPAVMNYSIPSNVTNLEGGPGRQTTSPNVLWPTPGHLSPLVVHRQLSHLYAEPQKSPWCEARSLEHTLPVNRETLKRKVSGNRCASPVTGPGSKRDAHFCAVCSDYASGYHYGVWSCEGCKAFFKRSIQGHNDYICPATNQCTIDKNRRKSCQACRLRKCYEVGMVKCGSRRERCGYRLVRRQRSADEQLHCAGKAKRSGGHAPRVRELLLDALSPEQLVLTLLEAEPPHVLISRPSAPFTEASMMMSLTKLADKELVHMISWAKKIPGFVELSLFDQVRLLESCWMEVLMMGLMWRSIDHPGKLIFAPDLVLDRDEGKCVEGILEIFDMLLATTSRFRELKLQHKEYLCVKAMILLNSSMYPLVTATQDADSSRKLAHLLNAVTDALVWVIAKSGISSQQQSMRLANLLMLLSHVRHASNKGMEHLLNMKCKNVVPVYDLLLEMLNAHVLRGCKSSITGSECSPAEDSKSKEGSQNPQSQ
Procedure, shortened: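 Fluorescence intensity readout from a protein-fragment complementation reporter in HEK293T; ER-alpha/ER-beta LBD heterodimer. Dosing 8 h. Gain-of-signal fit relative to DMSO negative control; laser scanning cytometry of whole-well cell population.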

[6] = molecular target: Androgen Receptor/SRC-1 Co-activator, AR (gene 367) (UniProt P10275); assay: OT_AR_ARSRC1_0960: Odyssey Thera (OT) 16-hour HEK293T Protein-Complementation Assay for Androgen Receptor/SRC-1 Co-activator (AID 2283353);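 note: actives raise the signal above DMSO so potency reflects increased AR and SRC-1 complex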
Chain of Androgen Receptor/SRC-1 Co-activator, AR (gene 367) (P10275 whole entry, looked up, the tested form may be a part): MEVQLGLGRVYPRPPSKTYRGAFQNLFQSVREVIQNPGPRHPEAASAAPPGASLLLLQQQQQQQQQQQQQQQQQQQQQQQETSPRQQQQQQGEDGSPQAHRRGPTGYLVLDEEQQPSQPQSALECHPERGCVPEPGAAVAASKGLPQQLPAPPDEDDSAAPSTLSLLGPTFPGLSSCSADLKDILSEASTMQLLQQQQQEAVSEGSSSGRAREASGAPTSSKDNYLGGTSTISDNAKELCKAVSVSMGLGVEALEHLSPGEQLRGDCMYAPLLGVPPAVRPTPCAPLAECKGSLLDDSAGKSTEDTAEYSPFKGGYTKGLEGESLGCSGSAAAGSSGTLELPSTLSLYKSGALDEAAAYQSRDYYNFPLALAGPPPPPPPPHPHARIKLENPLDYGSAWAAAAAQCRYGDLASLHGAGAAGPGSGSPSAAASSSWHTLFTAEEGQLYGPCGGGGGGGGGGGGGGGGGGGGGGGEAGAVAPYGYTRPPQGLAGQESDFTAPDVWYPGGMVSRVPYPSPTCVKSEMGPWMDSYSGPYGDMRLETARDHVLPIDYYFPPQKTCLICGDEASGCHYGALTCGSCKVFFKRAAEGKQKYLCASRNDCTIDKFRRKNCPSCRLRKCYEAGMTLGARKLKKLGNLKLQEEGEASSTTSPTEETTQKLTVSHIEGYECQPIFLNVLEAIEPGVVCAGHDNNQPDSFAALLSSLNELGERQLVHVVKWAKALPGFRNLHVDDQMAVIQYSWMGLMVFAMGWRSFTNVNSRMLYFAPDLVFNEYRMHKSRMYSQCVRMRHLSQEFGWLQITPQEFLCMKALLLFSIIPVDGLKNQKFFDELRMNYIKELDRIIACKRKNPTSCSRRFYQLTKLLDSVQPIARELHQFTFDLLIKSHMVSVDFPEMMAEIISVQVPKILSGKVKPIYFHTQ
Procedure, shortened: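 Interaction of AR with SRC-1 was followed by YFP fragment complementation in HEK293T cells after 16 h of dosing. Gain of nuclear-over-cytoplasmic 488 nm fluorescence against DMSO controls defined activity.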

NCBI gene 100848466 = assay: NVS_NR_bPR: NovaScreen (NVS) Nuclear Receptor Binding Assay for bovine Progextron Receptor (PR) (AID 2283343);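 for AC50: actives lower bound radioligand signal below DMSO meaning displacement of the label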
Procedure, shortened: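 Bovine uterine membrane preparation, cell-free; radioligand competitive displacement measured by scintillation counting 18 hours after dosing. Loss of signal versus DMSO baseline indicates binding; primary HTS single concentration 25 uM in duplicate, actives followed in concentration series.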

[7] = molecular target: chimpanzee Androgen Receptor (AR), AR (gene 747460) (UniProt O97775); assay: NVS_NR_cAR: NovaScreen (NVS) Nuclear Receptor Binding Assay for chimpanzee Androgen Receptor (AR) (AID 2283346);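 note: radioligand displacement from AR measured by scintillation counting in a cell-free assay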
Chain of chimpanzee Androgen Receptor (AR), AR (gene 747460) (O97775 whole entry, looked up): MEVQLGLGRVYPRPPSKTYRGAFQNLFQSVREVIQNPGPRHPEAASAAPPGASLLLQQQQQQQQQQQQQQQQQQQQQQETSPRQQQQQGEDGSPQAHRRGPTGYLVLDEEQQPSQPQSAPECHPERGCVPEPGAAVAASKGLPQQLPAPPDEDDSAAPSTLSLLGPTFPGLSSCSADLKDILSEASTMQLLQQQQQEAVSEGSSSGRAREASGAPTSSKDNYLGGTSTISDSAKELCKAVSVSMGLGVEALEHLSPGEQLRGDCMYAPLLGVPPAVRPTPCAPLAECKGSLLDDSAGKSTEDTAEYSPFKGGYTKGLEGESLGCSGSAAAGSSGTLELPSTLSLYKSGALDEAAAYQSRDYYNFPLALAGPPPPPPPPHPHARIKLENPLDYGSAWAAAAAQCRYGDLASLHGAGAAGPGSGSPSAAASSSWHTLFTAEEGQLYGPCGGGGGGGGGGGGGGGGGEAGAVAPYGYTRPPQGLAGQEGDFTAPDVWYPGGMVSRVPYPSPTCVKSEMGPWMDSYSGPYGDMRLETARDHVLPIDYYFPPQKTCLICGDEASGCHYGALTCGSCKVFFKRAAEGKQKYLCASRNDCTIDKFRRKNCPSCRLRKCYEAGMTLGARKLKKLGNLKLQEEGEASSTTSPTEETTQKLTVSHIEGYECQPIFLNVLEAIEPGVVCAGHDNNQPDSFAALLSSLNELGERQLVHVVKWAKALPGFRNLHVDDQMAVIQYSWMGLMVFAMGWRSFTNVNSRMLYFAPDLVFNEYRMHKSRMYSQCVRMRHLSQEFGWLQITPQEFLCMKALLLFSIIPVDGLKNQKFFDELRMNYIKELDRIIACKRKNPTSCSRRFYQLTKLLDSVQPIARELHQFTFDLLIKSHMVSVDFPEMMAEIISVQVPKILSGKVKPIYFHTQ
Procedure, shortened: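 Cell-free radioligand displacement using receptor protein extracted from Sf9/Sf21 cells; bound radioligand measured by scintillation counting 72 hours after chemical dosing. Loss of signal versus DMSO baseline indicates binding; primary screen single-concentration in duplicate at 25 uM, actives followed in concentration series.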

[8] = molecular target: human Constitutive Androstane Receptor (CAR), NR1I3 (gene 9970) (UniProt Q14994); assay: NVS_NR_hCAR_Antagonist: NovaScreen (NVS) Nuclear Receptor Binding Assay for human Constitutive Androstane Receptor Antagonism (CAR) (AID 2283344)
Chain of human Constitutive Androstane Receptor (CAR), NR1I3 (gene 9970) (Q14994 whole entry, looked up): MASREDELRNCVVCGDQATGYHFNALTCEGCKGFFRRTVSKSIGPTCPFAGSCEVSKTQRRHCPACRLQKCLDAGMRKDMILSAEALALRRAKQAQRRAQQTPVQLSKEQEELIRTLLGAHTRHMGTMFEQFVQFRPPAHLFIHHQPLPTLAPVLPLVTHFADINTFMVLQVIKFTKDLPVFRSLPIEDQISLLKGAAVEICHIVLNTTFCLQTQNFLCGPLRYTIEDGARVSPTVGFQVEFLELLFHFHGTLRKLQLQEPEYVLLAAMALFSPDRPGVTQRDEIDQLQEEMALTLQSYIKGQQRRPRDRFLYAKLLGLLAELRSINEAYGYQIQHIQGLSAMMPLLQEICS
Procedure, shortened: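 Cell-free TR-FRET binding read 1 h after dosing, antagonist mode; loss of signal versus DMSO baseline. Primary screen in duplicate at a single 25 uM; actives retested in concentration series.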

[9] = test system: guinea pig Histamine Receptor (H2), gene 100729734; assay: NVS_GPCR_gH2: NovaScreen (NVS) G Protein-Coupled Receptor Assay for guinea pig Histamine Receptor (H2) (AID 2283342)
Procedure, shortened: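 Radioligand displacement on guinea pig striatal membranes, 1 h after dosing, filter-based scintillation counting; loss of signal versus DMSO. Single-point screen at 25 uM in duplicate, then concentration-response up to 50 uM.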

Chain of Estrogen receptor (Homo sapiens) (P03372 whole entry, looked up, the tested form may be a part): as the sequence (P03372 whole entry, looked up, the tested form may be a part) above

CC=Cc1ccc(O)c(OC)c1
outcome [1]: inactive
AC50 [2]: 73.5 µM (active)
AC50 [3]: 57.6 µM (active)

COc1cc(C=O)ccc1O
AC50 [1]: 38.6 µM (active)
outcome [2]: inactive
outcome [4]: inactive
outcome [3]: inactive
outcome [5]: inactive
outcome [6]: inactive

CCCCC(CC)COC(=O)CC(C(=O)OCC(CC)CCCC)S(=O)(=O)O (configuration not stated)
AC50 (NCBI gene 100848466): 10.9 µM (active)
AC50 [7]: 17.7 µM (active)
outcome [1]: inactive
outcome [2]: inactive

CCOC(=O)CCC(=O)OCC
outcome [1]: inactive
outcome [2]: inactive
outcome [3]: inactive
outcome [5]: inactive

C[C@]12C=CC(=O)C=C1CC[C@@H]1[C@@H]2C(=O)C[C@@]2(C)[C@H]1CC[C@]2(O)C(=O)CO
AC50 [7]: 14.8 µM (active)
outcome [1]: inactive
outcome [3]: inactive

CCCCCCCCCCCC(=O)OC
outcome [8]: inactive
outcome [2]: inactive
outcome [4]: inactive
outcome [3]: inactive
outcome [5]: inactive

Cc1cc(NC(=O)C(=O)O)cc(C)c1Oc1ccc(O)c2c1CCC2
outcome [7]: inactive
outcome [3]: inactive
outcome [6]: inactive

CCCc1cc(=O)[nH]c(=S)[nH]1
AC50 [1]: 11.2 µM (active)
outcome [2]: inactive
outcome [3]: inactive

O=[N+]([O-])C(CO)(CO)CO
outcome (NCBI gene 100848466): inactive
outcome [3]: inactive

CCc1c(C(=O)NN2CCCCC2)nn(-c2ccc(Cl)cc2Cl)c1-c1ccc(Br)cc1
outcome [9]: inactive
outcome [8]: inactive
outcome [3]: inactive
outcome [5]: inactive

O=C(OCCCCCOC(=O)c1ccccc1)c1ccccc1
outcome [8]: inactive
outcome [3]: inactive

CCOc1ccc2c(c1)C(C)=CC(C)(C)N2
AC50 (NCBI gene 100848466): 25 µM (active)
AC50 [1]: 39.2 µM (active)
outcome [2]: inactive
outcome [3]: inactive
outcome [6]: inactive

COc1cc(-c2nc(NC(=O)c3cc4cc(C)cc(C)c4n3CC(=O)O)sc2CCC2CCCCC2)c(OC)cc1Cl
AC50 [8]: 3.54 µM (active)
outcome [2]: inactive
outcome [4]: inactive
outcome [3]: inactive
outcome [5]: inactive
AC50 [6]: 10.5 µM (active)

Cc1ccc(C(C)C)c(O)c1
outcome [8]: inactive
outcome [3]: inactive
outcome [5]: inactive

NC(=O)Cn1c(=O)cc(CCN2CCN(c3nccc4sccc34)CC2)c2ccc(F)cc21
AC50 [9]: 1.82 µM (active)
outcome [3]: inactive

O=c1c(O)c(-c2ccc(O)c(O)c2)oc2cc(O)cc(O)c12
outcome [1]: inactive
outcome [2]: inactive
outcome [3]: inactive
AC50 [5]: 13.4 µM (active)

CN1CCN(Cc2cc(-c3ccc4[nH]c(=O)oc4c3)co2)[C@@H](c2ccc(F)cc2)C1
AC50 [9]: 0.445 µM (active)

COc1ccc(S(=O)(=O)N2C(=O)[C@@](c3ccccc3OC)(N3C[C@H](O)C[C@H]3C(=O)N(C)C)c3cc(Cl)ccc32)c(OC)c1
AC50 [7]: 13.8 µM (active)
outcome [1]: inactive
outcome [2]: inactive
outcome [3]: inactive
AC50 [6]: 40.4 µM (active)

Nc1ccc2c(c1)C(=O)c1ccccc1C2=O
AC50 [7]: 19.8 µM (active)
outcome [1]: inactive
outcome [2]: inactive

COC(=O)c1ccc(O)cc1
outcome [1]: inactive
outcome [2]: inactive
outcome [3]: inactive
AC50 [5]: 50 µM (active)

C=CCOC(=O)c1ccccc1C(=O)OCC=C
AC50 [7]: 14.5 µM (active)
AC50 [1]: 41.4 µM (active)
outcome [2]: inactive
AC50 [3]: 63.1 µM (active)

Cc1nc(-c2ccc3c(c2)CCN(CCC2CCC(NC(=O)/C=C/c4ccc(F)cc4)CC2)CC3)no1 (configuration not stated)
AC50 [9]: 0.216 µM (active)
outcome [8]: inactive
outcome [7]: inactive
outcome [1]: inactive
outcome [2]: inactive
outcome [4]: inactive
outcome [3]: inactive
outcome [5]: inactive
outcome [6]: inactive

CCCCc1ccc2c(n1)[C@@H](c1ccc(OC)cc1C[C@H](C)C(=O)O)[C@H](C(=O)O)[C@H]2c1ccc2c(c1)OCO2
outcome [8]: inactive
outcome [2]: inactive
outcome [3]: inactive
outcome [5]: inactive

CNCc1cc(F)ccc1Oc1ccc(Cl)c(Cl)c1
AC50 [7]: 16.6 µM (active)
outcome [2]: inactive
outcome [3]: inactive

CCNc1cccc(C)c1
outcome [7]: inactive
outcome [2]: inactive
outcome [3]: inactive

CCCCCCCCCCCCCCCCCC(=O)O
AC50 [1]: 17.2 µM (active)
outcome [2]: inactive
outcome [3]: inactive

C=CCc1ccc(O)c(OC)c1
AC50 [7]: 21 µM (active)
outcome [1]: inactive
outcome [2]: inactive
outcome [3]: inactive

CCCCN(CCCC)CCCC
outcome [7]: inactive
outcome [2]: inactive
outcome [3]: inactive
outcome [5]: inactive

CCCCCCCCCCC
outcome [8]: inactive
outcome [2]: inactive
outcome [3]: inactive
outcome [5]: inactive
outcome [6]: inactive

CCOC(=O)C(C)(C)Oc1ccc(Cl)cc1
outcome [2]: inactive
outcome [3]: inactive
outcome [5]: inactive

OC[C@@H](O)[C@@H](O)[C@H](O)[C@H](O)CO
outcome [2]: inactive
outcome [3]: inactive

CC(=O)OC/C=C(\C)CCC=C(C)C
outcome [2]: inactive
outcome [3]: inactive

CCCCCCCCCCCCCCCC
outcome [2]: inactive
outcome [3]: inactive

CC(=O)C(C)=CC1C(C)=CCCC1(C)C (configuration not stated)
outcome [1]: inactive
outcome [3]: inactive

From PubChem BioAssay (EPA / NIEHS)
